High-throughput results (PubChem BioAssay)
This is a sample that favours compounds with a hit; in the whole collection about 3% have one here.
p53null 39C kill: kills p53 null cells at the nonpermissive temperature; H1299 p53-null (neo) cells, 39C, ATPlite viability, 24 h; Potency, µM (top dose mostly 46.1 µM), without a hit: at the top dose activity, negative = cell killing, most hits filed as cytotoxic; hit rate 0.97% among 55,000;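 further: 0% = DMSO only and -100% = full killing by 100 µM tamoxifen; nearly all actives have a fitted effect of over 50% in size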
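ATP-luminescence viability readout (ATPlite, 20 min RT) after 24 hr compound treatment at 39C of H1299-neo or H1299-p53A138V cells; titration up to 46 uM; normalized to DMSO and 100 uM tamoxifen; Hill-fit AC50.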
PMP22 txn: modulators of PMP22 gene transcription in S16 Schwann cells; S16 Pmp22-F2sN Schwann cells, FLuc/NLuc coincidence luminescence, 24 h; Potency, µM (titrated, usually from 57.5 µM), inactives show at the top dose activity change, negative = inhibition, usual class: inhibitors; hit rate 2% among 43,000; AID 1508649; active means clear falling dose curves in both reporters; inconclusive means both reporters move, but less clearly or upward; inactive means either reporter flat; the % is the NLuc reporter signal
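Luminescent read-out of sequential FLuc and NLuc signals from a reporter embedded in the Pmp22 3' UTR of S16 Schwann cells, taken after 24 h compound exposure at 37C; compounds reducing both signals score as inhibitors of expression.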
p53null 32C tox: p53 null cell cytotoxicity, permissive temperature | H1299-neo p53 null cells, ATP luminescence, 24 h, 32C | Potency, µM (titrated, usually from 46.1 µM), inactives show at the top dose activity change, negative = cytotoxicity, actives largely listed as cytotoxic | hit rate 0.62% among 55,000 | AID 903;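 further: 0% = DMSO only and -100% = full killing by 100 µM tamoxifen; nearly all actives have a fitted effect of over 55% in size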
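ATP-content luminescence in p53-null H1299-neo cells after 24 h compound exposure (up to 46 uM) at 32C permissive temperature; 0% and 100% killing set by DMSO and 100 uM tamoxifen; Hill-equation AC50.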
SKOV3 invasion: inhibitors of ovarian cancer cell adhesion and invasion in omental model; SKOV3ip1-GFP adhesion/invasion on 3D omental model, fluorescence; Potency, µM (series often up to 45.8 µM), inactives show at the highest dose activity change, negative = inhibition, actives largely listed as inhibitors; hit rate 0.1% among 46,000; AID 1963576;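 further: plate controls were DMSO wells for no effect and tomatine positive control wells for full effect; nearly all actives have a fitted effect of over 65% in size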
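Adhesion/invasion was scored as fixed GFP-labeled SKOV3ip1 cell counts (488/509 nm), normalized to DMSO and tomatine controls. Cancer cells in serum-free medium, with four compound doses (0.36-46 umol/L), sat 2 hr at RT then 16 hr at 37 C on a 48 hr fibroblast/mesothelial/ECM culture.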
mTORC1 inh: mTORC1 pathway inhibition measured by phospho-rpS6; Tsc2-/- p53-/- MEF, phospho-rpS6 immunofluorescence/PI, 24 h; Potency, µM (series often up to 38.3 µM), for inactives: at the top dose activity change, negative = inhibition, hits mostly inhibitors; hit rate 0.78% among 44,000; AID 493208;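 further: plate controls were DMSO for no effect and rapamycin for full effect; nearly all actives have a fitted effect of over 50% in size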
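Read-out: phospho-S6 Alexa-488 intensity over PI intensity per well, scored as % active cells using thresholds from rapamycin (7.5 nM) and DMSO controls. Tsc2-/-, p53-/- MEFs exposed to compound for 24 h; PI cell count recorded as viability.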
S16 viability: toxic to S16 Pmp22-F2sN Schwann cells. hit rate 0.48% among 43,000. Potency, µM (doses to about 57.5 µM), inactives show top-dose activity change, negative = cytotoxicity, actives largely listed as cytotoxic. AID 1508642. S16 Pmp22-F2sN Schwann cells (luciferase reporters placed in the Pmp22 gene) viability, CellTiter-Glo, 24 h; further: nearly all actives have a fitted effect of over 65% in size
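S16 Schwann cells carrying the Pmp22-F2sN reporter, seeded in 1536-well format, were exposed to library compounds for 24 h at 37C. Viability was read as CellTiter-Glo luminescence after 15 min at room temperature.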
Active calls of the source: *; i = inactive; u = inconclusive; x = not tested or not shown; [ ] = another dose, or the depositor's remark. Unless noted, the call rests on the fitted dose curve; in most records, active means well fitted curve in the direction sought with a large enough effect; inconclusive means small, poorly fitted or top-dose-only effect, or another doubt; inactive means no such curve, though single readings can be large; an effect the other way counts as inactive or inconclusive. Unless noted, on the % scale 0 is the no-effect control and ±100 the full control effect; potency means the concentration at half of the fitted maximal effect.

SMILES | p53null 39C kill | PMP22 txn | p53null 32C tox | SKOV3 invasion | mTORC1 inh | S16 viability
Cc1nn(-c2ccccc2)c2c1N(CCCC(=O)NCc1ccc(OC(C)C)cc1)C(=O)CS2 | -13% | u | -7% | u | 0% | 10µM*
Cc1ccc(-c2cc(C(=O)NC(C)c3ccccc3)c3ccccc3n2)cc1C (centres undefined) | 16% | 10% | -13% | 4% | 15% | -2%
Cc1cccc(NCc2ccccc2OCc2ccccc2F)c1 | x | x | -16% | x | x | x
COC(=O)CN1C(=O)C(O)(CC(=O)c2ccc(F)cc2)c2ccccc21 (centres undefined) | 30% | -28% | 1% | 5% | u | u
Cc1cccc2nc(-c3ccccn3)c(Nc3ccccc3)n12 | u | u | 27% | -14% | -11% | -6%
Cc1cc(S(=O)(=O)Nc2ccc3oc4c(c3c2)CCCC4)ccc1Cl | 18µM* | u | u | -10% | -2% | 17%
CCc1ccc(NC(=O)c2cc3ccccn3n2)cc1 | 7.9µM* | 3% | 10µM* | i | -12% | -18%
O=C(Nc1cccc(Cl)c1)Nc1ncc(CCNc2ncnc3ccsc23)s1 | x | x | x | -5% | x | x
CCc1c(C)sc2c1CCN(Cc1ccc(F)cc1)C2c1ccccc1 (centres undefined) | u | u | 28% | -1% | 0% | 8.9µM*
Clc1ccc(N2CCN(c3ncnc4c3nc3n4CCCC3)CC2)cc1 | -13% | 14µM* | 2% | 1% | -6% | u
CNC(=O)c1ccc(-c2cnc3ncc(Cc4ccc5ncccc5c4)n3n2)cc1F | x | x | x | -7% | x | x
CCN1C(=O)c2ccccc2Sc2ccc(NC(=O)Nc3ccc(C(C)=O)cc3)cc21 | -5% | -13% | -2% | 8% | 0% | u
C[C@@H](Oc1cc(-n2cnc3ccc(CN4CCN(C)CC4)cc32)sc1C(N)=O)c1ccccc1C(F)(F)F | x | x | x | 1% | x | x
O=C(Nc1ccccc1C(F)(F)F)c1noc2c1CCCCC2 | 5µM* | x | 10µM* | i | 4% | x
CCN1CCN(c2cc(C)c3cc(NC(=O)/C=C/c4cccc(OC)c4OC)ccc3n2)CC1 | u | -18% | -17% | u | u | u
CCN(CC)CCNC(=O)Nc1ccc2c(c1)N(Cc1ccccc1)C(=O)c1ccccc1S2 | 18µM* | u | 13% | u | u | u
Cc1cccc2c1-c1sc(C(=O)Nc3ccccc3C(N)=O)cc1CO2 | u | u | 16µM* | -7% | -1% | u
COc1cc(Cl)c(C)cc1NC(=O)c1cc2ccc3cccnc3c2[nH]1 | -10% | u | 20µM* | i | -2% | -1%
Cc1cc(Nc2ccc(Cl)cc2C)nc(-n2nc(C)cc2C)n1 | -7% | 7µM* | -13% | -9% | 0% | 5.6µM*
CC(C)c1ccc(NC(=O)CSC2=Nc3ccccc3C3=NC(CCC(=O)NCc4ccc(F)cc4)C(=O)N23)cc1 (centres undefined) | 86% | u | 16% | 2% | u | 28µM*
CCn1c(-c2nonc2N)nc2cncc(CNC3CCNCC3)c21 | x | x | x | -21% | x | x
O=C(NOCC1CC1)c1ccc(F)c(F)c1Nc1ccc(I)cc1Cl | x | x | x | 23% | x | x
COc1ccc(F)cc1S(=O)(=O)NCCc1csc(-c2ccc(Cl)cc2)n1 | 20µM* | u | 21% | i | -8% | -4%
Cc1cccc(C)c1OCCCn1c(CCNC(=O)C2CCCCC2)nc2ccccc21 | 16µM* | u | -4% | 11% | -1% | -24%
COc1cc2ncn(-c3cc(OCc4ccccc4C(F)(F)F)c(C(N)=O)s3)c2cc1OC | x | x | x | 5% | x | x
SMILES | p53null 39C kill | PMP22 txn | p53null 32C tox | SKOV3 invasion | mTORC1 inh | S16 viability
C=C[C@@H]1CN2CCC1C[C@@H]2C(O)c1ccnc2ccc(OC)cc12 (some centres undefined) | x | x | x | -8% | x | x
CSc1cccc(NC(=O)c2ccc3c(c2)CCCN3S(C)(=O)=O)c1 | u | u | 13µM* | -3% | -3% | -25%
C[C@]12C=CC(=O)N[C@@H]1CC[C@H]1[C@H]3CC[C@@H](C(=O)Nc4cc(C(F)(F)F)ccc4C(F)(F)F)[C@@]3(C)CC[C@@H]12 | x | x | x | -6% | x | x
COc1cc(NS(=O)(=O)c2ccc(-c3cc(C)no3)cc2)cc(OC)c1 | 11% | 3.4µM* | 2% | -9% | u | u
CC(/C=N/Nc1nc2ccccc2[nH]1)=C\c1ccccc1 | u | x | 7.9µM* | x | x | x
Cc1c(C(=O)Nc2ccc(N3C[C@@H](C)O[C@@H](C)C3)nc2)cccc1-c1ccc(OC(F)(F)F)cc1 | x | x | x | 27% | x | x
Cc1cc(F)ccc1NC(=O)C1CCCN(c2nnc(-n3c(C)ccc3C)s2)C1 (centres undefined) | -21% | u | -5% | 2% | -7% | 1%
Cn1nnnc1SCCCNCc1ccccc1OCc1ccc(Cl)cc1 | -16% | u | -1% | i | 13µM* | -23%
COc1ccccc1Nc1nn2c(=O)c3ccc(C(=O)N4CCC(C)CC4)cc3nc2s1 | 24% | u | -8% | -8% | -1% | 5%
CC(C)c1cnc2c(c1SCC(=O)Nc1ccc(C(N)=O)cc1)c(=O)n(C)c(=O)n2C | -7% | 3% | -5% | 37% | 0% | 1%
FC(F)c1nc2ccccc2n1-c1nc(N2CCOCC2)nc(N2CCOCC2)n1 | x | x | x | 9% | x | x
O=C(Nc1ccc(C(=O)N2CCCCC2)cc1)c1nsc2ccccc12 | 4µM* | -14% | 4µM* | 3% | 1% | u
CN[C@@H]1[C@@H](O)[C@@H](O[C@@H]2[C@@H](O)[C@H](O[C@H]3O[C@H](CN)[C@@H](O)[C@H](O)[C@@H]3O)[C@@H](N)C[C@@H]2NC(=O)[C@@H](O)CN)OC[C@]1(C)O | x | x | x | 1% | x | x
CCOc1cc(C(=O)Nc2ccc(Cl)c(-c3nc4ccccc4[nH]3)c2)cc(OCC)c1OCC | x | x | x | 3% | x | x
O=C(c1ccc(CS(=O)c2ccccc2Cl)o1)N1CCN(c2cccc(Cl)c2)CC1 (centres undefined) | u | u | -22% | i | u | -9%
COc1ccc(OC)c2sc(N3CCN(C(=O)C(C)(C)C)CC3)nc12 | 11µM* | -49% | 13µM* | 5% | 0% | 0%
Fc1ccccc1Cc1cn2cc(-c3ccc(Cl)cc3)nc2s1 | u | -10% | u | i | 0% | 14%
COc1ccccc1Nc1c2c(nc3ccc(NC(=O)c4ccc(N(C)C)cc4)cc13)CCCC2 | 5% | u | 5% | u | 5.2µM* | u
